Compound activity deposited in PubChem BioAssay by National Center for Advancing Translational Sciences (NCATS).
Most compounds without a hit are left out; they make up all but 19% or so of the library.
IL1B secr inh = blocks inflammasome-driven IL-1 beta release | activity change, % at 57.5 µM | THP-1 LPS/ATP IL-1B secretion, AlphaLISA, 16 h; stronger effect = lower value | 360,000 tested, 4.7% active; in the data active = activity change below about -50%; inconclusive = mostly about -30% to -49%
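THP-1 cells pretreated 1 hr with compounds (up to 57.5 uM final), then stimulated with LPS (250 ng/mL final) plus ATP (1.25 mM final); secreted IL-1B measured by AlphaLISA after 16 hr, decreased signal indicating inhibition.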
TDP1 cell CPT = DT40-hTDP1 cell growth loss with CPT | chicken DT40 Tdp1-/-;hTDP1 cells + 20 nM CPT, ATP luminescence, 48 h | Potency, µM (titrated, usually from 46.2 µM), most hits filed as inhibitors | 420,000 tested, 12% active; note: nearly all actives have a fitted effect of over 55% in size
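Chicken DT40 Tdp1-/- cells stably complemented with human TDP1 were seeded at 400 cells/well in medium containing 20 nM camptothecin, exposed to pin-transferred compounds, and grown at 37 °C for at least 48 hr. Viability was read as ATP luminescence.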
TDP1 cell noCPT = qHTS for Inhibitors of human tyrosyl-DNA phosphodiesterase 1 (TDP1): qHTS in cells in absence of CPT; DT40 Tdp1-/- hTDP1 cells, no CPT, ATP luminescence, 48 h; Potency, µM (series often up to 46.2 µM), actives largely listed as inhibitors; 420,000 tested, 15% active; note: nearly all actives have a fitted effect of over 55% in size
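Seeded 400 DT40-hTDP1 cells/well (vehicle DMSO, no 20 nM CPT); pinned compounds; ≥48 hr at 37 °C; CellTiter-Glo luminescence as viability measure.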
ASM inhibitor = human S-ASM enzyme inhibition; placental ASM, HMU-PC fluorogenic substrate, 60 min; 340,000 tested, 0.006% active; P17405; Potency, µM (highest dose often 57.5 µM), actives largely listed as inhibitors
Target sequence (P17405 47-631 limits assumed): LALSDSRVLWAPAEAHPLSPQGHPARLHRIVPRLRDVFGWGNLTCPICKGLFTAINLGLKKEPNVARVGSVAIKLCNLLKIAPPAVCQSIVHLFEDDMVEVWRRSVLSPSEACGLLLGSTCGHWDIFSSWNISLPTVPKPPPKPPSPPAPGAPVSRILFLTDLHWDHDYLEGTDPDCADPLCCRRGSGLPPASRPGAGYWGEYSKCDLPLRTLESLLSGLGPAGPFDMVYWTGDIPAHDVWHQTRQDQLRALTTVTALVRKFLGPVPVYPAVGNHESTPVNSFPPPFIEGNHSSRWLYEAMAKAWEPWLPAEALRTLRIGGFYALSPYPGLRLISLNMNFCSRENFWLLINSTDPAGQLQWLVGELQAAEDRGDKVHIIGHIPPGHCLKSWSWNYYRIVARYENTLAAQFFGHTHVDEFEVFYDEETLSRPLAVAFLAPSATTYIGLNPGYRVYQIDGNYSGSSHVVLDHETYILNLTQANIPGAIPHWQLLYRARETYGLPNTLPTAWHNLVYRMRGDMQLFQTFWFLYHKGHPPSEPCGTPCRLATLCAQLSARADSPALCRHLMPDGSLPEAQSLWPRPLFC
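qHTS format. ASM enzyme prepared from human placenta hydrolyses the fluorogenic substrate HMU-PC0 (9 uM final) over 60 min at 37 °C after a 10 min compound preincubation.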
TGFb SMAD3 inh = blocks TGF-b signaling; HepG2 CAGA-GFP TGF-b/SMAD3 reporter, GFP fluorescence, 18 h; TGF-beta stimulated, 500 pg/mL final; Potency, µM (titrated, usually from 46.1 µM), most hits filed as inhibitors; 410,000 tested, 1.2% active; note: nearly all actives have a fitted effect of over 65% in size
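HEPG2 CAGA-GFP, 1000 cells/well; 2 h settle, 37 C; cpd via pin tool; TGF-b 500 pg/mL final; 18 h, 37 C; GFP imaging ex488/em500-530; %Activity normalised to -TGF-b and +DMSO controls; CRC fit, curve class.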
HepG2 tox = kills HepG2 cells in TGF-b inhibitor counter-screen; AID 588856; Potency, µM (doses to about 46.1 µM), usual class: cytotoxic; HepG2 CAGA-GFP viability, ATP luminescence, 18 h; 410,000 tested, 0.76% active
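HepG2 CAGA-GFP cells (1000/well, DMEM with 1% FBS) received compound, then TGF-beta at 500 pg/mL final, and were incubated 18 hours at 37 degrees C. Viability was read by CellTiter-Glo luminescence. Media-only wells were set as complete cell-killing and DMSO as no toxicity.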
Of the large screens only hits and unclear results are named; the others gave an inactive call. Unless noted, calls come from the whole dose curve; as a rule, active = well fitted curve in the direction sought with a large enough effect; inconclusive = small, poorly fitted or top-dose-only effect, or another doubt; inactive = no such curve, though single readings can be large; an effect the other way counts as inactive or inconclusive.

Cc1ccccc1-c1nc(S(=O)(=O)c2ccccc2)c(NCCN2CCOCC2)o1	TDP1 cell CPT inconclusive, TDP1 cell noCPT inconclusive (no result: ASM inhibitor)
CC(=O)N1CCCN(Cc2cn(-c3cc(C)ccc3C)nc2-c2ccccc2)CC1	TDP1 cell CPT 18µM, TDP1 cell noCPT inconclusive
Cc1cccc(NC(=S)NCCc2c[nH]c3ccccc23)c1	TDP1 cell CPT inconclusive, TDP1 cell noCPT inconclusive
CC(Oc1ccc(Cl)cc1Cl)c1nc(-c2ccc(NC(=O)c3cccnc3)cc2)no1 (stereo unspecified)	TDP1 cell CPT 5.8µM, TDP1 cell noCPT 5.8µM, TGFb SMAD3 inh inconclusive
Cc1c2cnn(CC(=O)NCc3ccc(F)cc3)c(=O)c2c(C)n1Cc1cccc(Cl)c1	TDP1 cell CPT 4.1µM, TDP1 cell noCPT 4.1µM (no result: IL1B secr inh, ASM inhibitor)
Cc1cccc(C)c1NC(=O)CN1C(=O)S/C(=C\c2cccn2C)C1=O	none
CCCn1c2ccccc2c2cnn(CC(=O)NCCCN(Cc3ccccc3)C(C)C)c(=O)c21	TDP1 cell CPT inconclusive, TDP1 cell noCPT 21µM, TGFb SMAD3 inh inconclusive (no result: IL1B secr inh, ASM inhibitor)
CCOc1ccc(NC(=O)C2CCCN(S(=O)(=O)c3cccc4nsnc34)C2)cc1 (stereo unspecified)	TDP1 cell CPT 23µM, TDP1 cell noCPT 16µM
O=C(Nc1nc(-c2ccccn2)cs1)c1ccccc1-n1cnnn1	TDP1 cell CPT 2.59µM, TDP1 cell noCPT inconclusive, TGFb SMAD3 inh inconclusive
COc1ccccc1NC(=O)C1CCCN(S(=O)(=O)c2cccc3nsnc23)C1 (stereo unspecified)	none
O=C1CC(c2cccc(Cl)c2Cl)c2cc3c(cc2N1)OCCO3 (stereo unspecified)	TDP1 cell CPT inconclusive, TDP1 cell noCPT 21µM (no result: IL1B secr inh, ASM inhibitor)
CCOc1ccccc1NC(=O)CSc1cn[nH]n1	IL1B secr inh -90.7
CCCn1c2ccccc2c2cnn(CC(=O)NC3CCCC(C)C3C)c(=O)c21 (stereo unspecified)	TDP1 cell CPT inconclusive, TDP1 cell noCPT 2.1µM
CCOC(=O)c1sc(NC(=O)CSc2n[nH]c(-c3ccc(Cl)cc3Cl)n2)c(C#N)c1C	TDP1 cell CPT inconclusive, TDP1 cell noCPT 16µM
CCCCCCc1cc2cc(-c3nnc(-c4ccc(C)cc4)o3)c(=O)oc2cc1O	TDP1 cell noCPT inconclusive (no result: IL1B secr inh, ASM inhibitor)
COc1cc(CNC(=O)c2nc(Cn3nc(C)c(Br)c3C)no2)cc(OC)c1	IL1B secr inh -71.2, TDP1 cell CPT 29.1µM, TDP1 cell noCPT inconclusive
CC(Oc1ccc(Cl)cc1Cl)c1nc(-c2ccc(NC(=O)c3ccncc3)cc2)no1 (stereo unspecified)	TDP1 cell CPT 14.6µM, TDP1 cell noCPT 8.2µM, TGFb SMAD3 inh inconclusive
COc1ccc(S(=O)(=O)NC(CCSC)C(=O)NC2CCCCC2)cc1 (stereo unspecified)	none
CCC(=O)NCCc1nc2cc(NC(=O)c3cccc([N+](=O)[O-])c3)ccc2n1C	none
COc1ccc(-c2cc3c(=O)n(CC(=O)NCCCN4CCC(Cc5ccccc5)CC4)ncn3n2)cc1	TDP1 cell CPT inconclusive, TDP1 cell noCPT inconclusive
CNS(=O)(=O)c1cn(CC(=O)NCc2ccccc2OC)cc1S(=O)(=O)NC	none
O=C(OCN1C(=O)c2ccccc2C1=O)c1cccnc1SC(F)F	none
COc1ccc(CNC(=O)C2CCN(S(=O)(=O)c3cccnc3)CC2)cc1	none
Cc1cc(C)c2ccc(N)nc2c1O	TDP1 cell CPT 23µM, TDP1 cell noCPT 18µM
CCOC(=O)C1(Cc2ccccc2C)CCCN(C(=O)CSC)C1 (stereo unspecified)	TDP1 cell CPT inconclusive, TDP1 cell noCPT inconclusive
COc1ccccc1C(=O)NC(=O)COC(=O)c1ccc(Br)o1	none
COc1cc(C(O)c2nc(-c3ccc(C)c(C)c3)cs2)ccc1F (stereo unspecified)	TDP1 cell CPT inconclusive, TDP1 cell noCPT inconclusive (no result: ASM inhibitor)
